# Several values for one entry are separate records, joined by “and”; a condition that tells them apart may be missing. Equal entries are not always repeated. The whole screen tested about 260,000 compounds, of which about 1,500 (0.58%) were called active. Not shown: some 5% with an inconclusive outcome.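 How the source made its calls: active means inhibition above a set limit at one or more doses, reproduced on every date tested; inconclusive means results disagree between test dates, or hit never tested in dose response; inactive means the rest.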 The list is a sample of the results. Measured potencies and affinities stand elsewhere.
# Molecular target: Virion infectivity factor (Human immunodeficiency virus type 1 group M subtype B (isolate BH10)) + Virion infectivity factor (Human immunodeficiency virus type 1 group M subtype B (isolate BRU/LAI)) + Virion infectivity factor (Human immunodeficiency virus type 1 group M subtype B (isolate PCV12)) + Virion infectivity factor (Human immunodeficiency virus type 1 group M subtype B (isolate HXB2)) + DNA dC->dU-editing enzyme APOBEC-3G (Homo sapiens) (UniProt P69720+P69721+P69722+P69723+Q9HC16)
# Assay: HIV-1 Vif–A3G interaction blockers – biochemical, TR-FRET, GST-Vif 1-94, biotin-A3G peptide, dose response retest, primary screen (AID 1117319);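 further: Vif residues 1-94 fused to GST binding biotinylated APOBEC3G peptide 110-148; 0% = full assay without inhibitor and 100% = GST in place of GST-Vif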
# Details: TR-FRET GST-Vif / biotin-A3G peptide binding; hits give high values
row,Structure (SMILES),inhibition
1,COc1ccc(CN2C(=O)C(CC(=O)NCCCCc3ccccc3)CC(C(=O)N(C(C)C)C(C)C)=C2C)cc1 (centres undefined),6.93% (inactive)
2,CN(Cc1ccccc1)C(=O)CCC(=O)N(C)Cc1ccccc1,0.41% (inactive)
3,C=CCNc1nc2c(c(=O)[nH]c(=O)n2C)n1Cc1cccc(C)c1,-3.73% (inactive)
4,CCN(CC)CCOC(=O)c1ccc(NC(=O)COc2cc(=O)n(CC)c3ccccc23)cc1,3.06% (inactive) and 4.99% (inactive)
5,COCCCN1C(=O)c2ccc(C(=O)NCc3ccco3)cc2C1=O,1.46% (inactive)
6,CC(C)C(=O)N1CCN(c2ccccc2NC(=S)NC(=O)/C=C/c2ccco2)CC1,4.53% (inactive)
7,O=C(/C=C/c1ccco1)NC(=S)Nc1cc(C(F)(F)F)ccc1N1CCOCC1,31.6% (inactive)
8,CS(=O)(=O)N(CCC#N)Cc1ccc(C=O)o1,-8.77% (inactive)
9,CS(=O)(=O)N(CCC#N)Cc1ccco1,0.4% (inactive)
10,Cc1ccc(Sc2ccc(/C=C3/C(=O)NN(c4ccccc4)C3=O)o2)cc1,22.1% (inactive)
11,CS(=O)(=O)N(CCC#N)Cc1ccc(/C=C2\C(=O)Nc3ccccc32)o1,-11% (inactive)
12,COc1cc2c(cc1OC)CN(C(=O)c1cc3ccccc3oc1=O)CC2,1.51% (inactive)
13,Cc1ccc(S(=O)(=O)N2CCC[C@H]2C(=O)OCCN2C(=O)c3ccccc3C2=O)cc1,-7.91% (inactive)
14,COC(=O)CN(C(=S)Nc1ccccc1)C1CC(=O)N(c2ccc(OC)cc2)C1=O (centres undefined),-1.92% (inactive)
15,Cc1cccc(NC(=O)C2CC(=O)NC(Nc3nc4ccccc4s3)=N2)c1 (centres undefined),11.6% (inactive)
16,O=C(COc1ccccc1)N1CCN(C(=O)c2cccs2)CC1,17.7% (inactive)
17,C=CCc1cc(/C=C/c2nc(O)c([N+](=O)[O-])c(=O)[nH]2)cc(OC)c1O,15% (inactive)
18,Cc1cccc(NC(=S)NC(=O)C(c2ccccc2)c2ccccc2)n1,-6.56% (inactive)
19,CCOC(=O)c1c(C)oc2c1C(=O)c1ccccc1C2=O,6.8% (inactive)
20,CCOc1ccc2noc3c2c1C(=O)c1ccccc1-3,31.7% (inactive)

row,Structure (SMILES),inhibition
1,CN1C(=O)S/C(=C/c2cccn2-c2cccc(C(=O)O)c2)C1=O,6.22% (inactive)
2,Cc1ccc(NC(=O)CN2C(=O)S/C(=C\c3cccn3-c3cccc(C(=O)O)c3)C2=O)cc1C,-0.87% (inactive)
3,Cc1cccc(C)c1NC(=O)CN1C(=O)S/C(=C\c2cccn2-c2cccc(C(=O)O)c2)C1=O,6.97% (inactive)
4,Cc1ccccc1NC(=O)CN1C(=O)S/C(=C\c2cccn2-c2cccc(C(=O)O)c2)C1=O,31.2% (inactive)
5,Cc1ccc(OCC(=O)N2CCOCC2)cc1C,-10.7% (inactive)
6,CCCOc1ccc(N2C(=O)CC(N3CCN(CCN=CC4=C(O)CC(C)(C)CC4=O)CC3)C2=O)cc1 (centres undefined),8.53% (inactive)
7,CCOC(=O)C1CCN(C(=O)C2CCN(S(=O)(=O)c3cccc4nsnc34)CC2)CC1,-1.01% (inactive)
8,COc1cc(C(=O)Oc2ccccc2N)cc(OC)c1OC,-1.18% (inactive)
9,Oc1ccc(N=Nc2ccccc2C(F)(F)F)c2cccnc12,9.97% (inactive)
10,O=Nc1ccc(O)c2ncccc12,25.1% (inactive)
11,COc1cccc(C2CC(=O)Nc3c2c(=O)n(C)c(=O)n3C)c1OC (centres undefined),10.5% (inactive)
12,CC(C)Oc1ccccc1C1CC(=O)Nc2c1c(=O)n(C)c(=O)n2C (centres undefined),0.23% (inactive)
13,O=C(CCCC(=O)OCC(F)(F)C(F)F)Nc1ccccc1F,0.88% (inactive)
14,O=C(O)C1CCCCC1C(=O)Nc1nc(-c2cccs2)cs1 (centres undefined),-11.2% (inactive)
15,CC(=O)OC1COC(n2ccc3cc([N+](=O)[O-])ccc32)C(OC(C)=O)C1OC(C)=O (centres undefined),-8.03% (inactive)
16,CC(=O)O[C@@H]1[C@@H](OC(C)=O)[C@H](n2ccc3cc([N+](=O)[O-])ccc32)OC[C@@H]1OC(C)=O,11.9% (inactive)
17,CCOc1ccc(-c2nc(CSc3nnc(N)s3)cs2)cc1,-2.32% (inactive)
18,CC(=O)c1ccc(OC(=O)CCN2c3ccccc3Sc3ccccc32)cc1,3.97% (inactive)
19,O=C(c1cc(-c2ccco2)on1)N1CCOCC1,5.5% (inactive)
20,CN1CCN(C(=O)c2cc(-c3ccco3)on2)CC1,-6.26% (inactive)

row,Structure (SMILES),inhibition
1,O=C(c1ccc(NS(=O)(=O)c2ccccc2)cc1)N1CCN(Cc2ccc3c(c2)OCO3)CC1,-2.32% (inactive) and -6.24% (inactive)
2,CCc1ccc(N(CC)C(=O)Cc2c(C(=O)O)n(C)c3ccccc23)cc1,3.87% (inactive)
3,C=CCOC(=O)C1=C(C)N=C2SCCC(=O)N2C1c1ccc(OC(=O)c2ccco2)cc1 (centres undefined),-4.13% (inactive)
4,Cn1c(-c2cnn(-c3ccccc3)c2-n2cccc2)n[nH]c1=S,-6.44% (inactive)
5,CCN(CC)Cc1cc(C(C)=O)ccc1O,1.01% (inactive)
6,CCc1oc(C(=O)O)cc1CN(CC)CC,19% (inactive)
7,O=C(COC(=O)c1cc(=O)[nH]c2ccccc12)Nc1nccs1,0.86% (inactive)
8,Cc1ccc(C(=O)C2=C(O)C(=O)N(c3ncccn3)C2c2ccc(Br)cc2)o1 (centres undefined),10.3% (inactive)
9,Cc1ccc(C(=O)C2=C(O)C(=O)N(c3ncccn3)C2c2ccc(Cl)cc2)o1 (centres undefined),-30.5% (inactive)
10,Cc1ccc(-n2c(-c3ccccc3)nnc2-c2cccs2)cc1,-9.97% (inactive)
11,O=C(CCc1ccc(S(=O)(=O)NCc2ccccc2)cc1)N1CCN(Cc2ccc3c(c2)OCO3)CC1,1.72% (inactive)
12,COC(=O)CCC(=O)OC1(C)C(=O)C=C2C=C(C3CC3)N(C3CCCCC3)C=C2C1=O (centres undefined),17.8% (inactive)
13,COCCN1C=C2C(=O)C(C)(OC(=O)CCC(=O)OC)C(=O)C=C2C=C1C1CC1 (centres undefined),10.6% (inactive)
14,COC(=O)CCC(=O)OC1(C)C(=O)C=C2C=C(C3CC3)N(c3cccc(C#N)c3)C=C2C1=O (centres undefined),11.9% (inactive)
15,CN1/C(=C\C(=O)COC(=O)c2ccco2)C(C)(C)c2ccccc21,3.26% (inactive)
16,COC(=O)CCC(=O)OC1(C)C(=O)C=C2C=C(C3CC3)N(CCc3ccccn3)C=C2C1=O (centres undefined),-2.65% (inactive)
17,CCCCC1=CC2=CC(=O)C(C)(OC(=O)CC)C(=O)C2=CN1Cc1ccccc1 (centres undefined),25% (inactive)
18,CC1(C)CC(=O)CC(C)(C)N1OC(=O)c1ccco1,0.85% (inactive)
19,CCCCC1=CC2=CC(=O)C(C)(OC(=O)CC)C(=O)C2=CN1CCc1ccccn1 (centres undefined),21.2% (inactive)
